# Results published in publication PMC7862700, “An all-to-all approach to the identification of sequence-specific readers for epigenetic DNA modifications on cytosine”.
# Columns and labels:
# Experiment in all cases: DAPPL (digital affinity profiling via proximity ligation, sequencing); 10 mM Tris-HCl pH 7.5, 50 mM NaCl, 1 mM DTT, 4% glycerol, room temperature, 30 min; GST-TFs on glutathione beads, 16-mer random dsDNA library, 0.1% formaldehyde crosslink after washing; high values mean tight binding
# FLI1 = molecular target: T1, FLI1 (Homo sapiens, UniProt Q01543 1-452); conditions: protein: recombinant; tags: N-terminal GST; dsDNA, one strand shown
# T1 sequence: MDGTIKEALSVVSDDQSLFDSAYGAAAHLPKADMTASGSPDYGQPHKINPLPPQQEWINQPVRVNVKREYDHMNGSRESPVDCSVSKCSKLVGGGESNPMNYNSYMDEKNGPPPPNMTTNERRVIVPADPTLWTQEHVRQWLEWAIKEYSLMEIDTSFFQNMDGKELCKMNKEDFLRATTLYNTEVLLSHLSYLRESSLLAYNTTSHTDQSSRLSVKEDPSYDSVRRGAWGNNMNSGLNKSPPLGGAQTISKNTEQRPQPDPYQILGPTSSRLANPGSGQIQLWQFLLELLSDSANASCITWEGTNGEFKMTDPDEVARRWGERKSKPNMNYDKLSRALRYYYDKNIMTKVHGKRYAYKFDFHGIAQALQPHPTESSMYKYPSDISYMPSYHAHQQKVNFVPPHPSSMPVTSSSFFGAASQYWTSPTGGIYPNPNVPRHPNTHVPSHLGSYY
# Procedure, shortened: (§1)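 Pools of DNA-barcoded human transcription factors, expressed in yeast as GST fusions on glutathione beads and combined with a tag-only sample, were incubated with 200 nmole of a 16-mer random double-stranded DNA library. Incubation took 30 min at room temperature in Tris/NaCl/DTT/glycerol buffer and was followed by washing, 0.1% formaldehyde crosslinking, proximity ligation (BsaI/T4 ligase, 1 h, 37 °C), PCR amplification and sequencing on an Illumina NextSeq500. Binding signal is the ratio of a hexamer's read frequency for a factor to its frequency for the tag-only sample.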
# ELK1 = molecular target: T2, ELK1 (Homo sapiens, UniProt P19419 1-428); conditions: protein: recombinant; tags: N-terminal GST; dsDNA, one strand shown
# T2 sequence: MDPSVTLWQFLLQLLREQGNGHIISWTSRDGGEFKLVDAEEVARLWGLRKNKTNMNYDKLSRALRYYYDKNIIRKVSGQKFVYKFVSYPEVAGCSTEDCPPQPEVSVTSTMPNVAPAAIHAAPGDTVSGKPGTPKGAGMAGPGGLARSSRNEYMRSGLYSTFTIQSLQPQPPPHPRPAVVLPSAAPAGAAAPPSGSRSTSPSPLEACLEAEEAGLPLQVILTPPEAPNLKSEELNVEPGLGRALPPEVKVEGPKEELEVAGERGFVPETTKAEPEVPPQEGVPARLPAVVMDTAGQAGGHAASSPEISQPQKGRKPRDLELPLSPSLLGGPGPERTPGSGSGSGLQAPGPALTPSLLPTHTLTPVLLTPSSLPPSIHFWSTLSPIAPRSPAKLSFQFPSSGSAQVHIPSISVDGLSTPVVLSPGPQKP
# Procedure, shortened: as §1
# GABPA = molecular target: T3, GABPA (Homo sapiens, UniProt Q06546 1-454); conditions: protein: recombinant; tags: N-terminal GST; dsDNA, one strand shown
# T3 sequence: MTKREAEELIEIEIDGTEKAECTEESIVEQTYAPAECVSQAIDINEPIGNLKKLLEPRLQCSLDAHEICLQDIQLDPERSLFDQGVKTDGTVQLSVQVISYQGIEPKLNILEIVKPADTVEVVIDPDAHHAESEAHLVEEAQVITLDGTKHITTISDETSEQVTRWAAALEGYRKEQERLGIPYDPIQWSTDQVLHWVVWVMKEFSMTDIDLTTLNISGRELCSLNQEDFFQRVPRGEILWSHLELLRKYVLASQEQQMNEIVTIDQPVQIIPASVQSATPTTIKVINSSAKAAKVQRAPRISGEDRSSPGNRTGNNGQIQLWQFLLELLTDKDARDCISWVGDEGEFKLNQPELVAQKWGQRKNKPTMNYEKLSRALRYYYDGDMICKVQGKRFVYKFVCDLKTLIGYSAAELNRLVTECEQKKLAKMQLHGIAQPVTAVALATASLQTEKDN
# Procedure, shortened: as §1
# ERG = molecular target: T4, ERG (Homo sapiens, UniProt P11308 1-479); conditions: protein: recombinant; tags: N-terminal GST; dsDNA, one strand shown
# T4 sequence: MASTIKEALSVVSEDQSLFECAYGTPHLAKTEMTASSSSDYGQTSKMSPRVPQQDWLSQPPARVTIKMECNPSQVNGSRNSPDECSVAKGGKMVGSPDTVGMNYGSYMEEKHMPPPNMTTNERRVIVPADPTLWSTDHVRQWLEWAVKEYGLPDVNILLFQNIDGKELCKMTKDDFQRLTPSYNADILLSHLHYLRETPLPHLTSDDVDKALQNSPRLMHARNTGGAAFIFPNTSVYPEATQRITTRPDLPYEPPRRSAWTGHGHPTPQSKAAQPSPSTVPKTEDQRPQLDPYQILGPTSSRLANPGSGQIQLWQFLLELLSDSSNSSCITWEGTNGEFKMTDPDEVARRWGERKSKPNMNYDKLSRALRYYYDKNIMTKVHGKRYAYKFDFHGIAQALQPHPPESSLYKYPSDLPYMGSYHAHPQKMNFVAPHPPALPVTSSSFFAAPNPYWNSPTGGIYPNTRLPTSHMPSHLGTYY
# Procedure, shortened: as §1
# ELF1 = ELF1 (Homo sapiens, UniProt P32519 1-619); conditions: protein: recombinant; tags: N-terminal GST; dsDNA, one strand shown
# Procedure, shortened: as §1
# EHF = molecular target: T5, EHF (Homo sapiens, UniProt Q9NZC4 1-300); conditions: protein: recombinant; tags: N-terminal GST; dsDNA, one strand shown
# T5 sequence: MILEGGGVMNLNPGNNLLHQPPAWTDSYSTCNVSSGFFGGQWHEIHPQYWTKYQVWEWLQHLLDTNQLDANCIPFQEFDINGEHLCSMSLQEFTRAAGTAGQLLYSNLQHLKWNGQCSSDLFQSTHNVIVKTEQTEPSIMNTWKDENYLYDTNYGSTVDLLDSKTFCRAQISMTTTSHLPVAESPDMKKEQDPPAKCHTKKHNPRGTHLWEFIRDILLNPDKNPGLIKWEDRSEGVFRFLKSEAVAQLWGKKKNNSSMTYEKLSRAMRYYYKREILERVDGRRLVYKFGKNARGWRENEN
# Procedure, shortened: as §1
# SPI1 = SPI1 (Homo sapiens, UniProt P17947 1-270); conditions: protein: recombinant; tags: N-terminal GST; dsDNA, one strand shown
# Procedure, shortened: as §1
# SPIB = SPIB (Homo sapiens, UniProt Q01892 1-262); conditions: protein: recombinant; tags: N-terminal GST; dsDNA, one strand shown
# Procedure, shortened: as §1
# ELK3 = molecular target: T6, ELK3 (Homo sapiens, UniProt P41970 1-407); conditions: protein: recombinant; tags: N-terminal GST; dsDNA, one strand shown
# T6 sequence: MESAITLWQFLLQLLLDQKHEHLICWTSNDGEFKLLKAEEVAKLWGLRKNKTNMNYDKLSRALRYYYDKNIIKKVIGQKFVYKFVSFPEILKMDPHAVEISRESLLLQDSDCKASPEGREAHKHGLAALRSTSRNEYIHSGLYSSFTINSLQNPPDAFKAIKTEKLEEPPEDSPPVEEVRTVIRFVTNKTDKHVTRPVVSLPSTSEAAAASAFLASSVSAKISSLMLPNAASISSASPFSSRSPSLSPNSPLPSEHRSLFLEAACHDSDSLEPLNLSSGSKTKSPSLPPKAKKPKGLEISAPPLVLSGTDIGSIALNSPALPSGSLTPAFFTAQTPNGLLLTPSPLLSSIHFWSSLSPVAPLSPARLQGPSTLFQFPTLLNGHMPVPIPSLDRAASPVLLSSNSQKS
# Procedure, shortened: as §1
# FEV = molecular target: T7, FEV (Homo sapiens, UniProt Q99581 1-238); conditions: protein: recombinant; tags: N-terminal GST; dsDNA, one strand shown
# T7 sequence: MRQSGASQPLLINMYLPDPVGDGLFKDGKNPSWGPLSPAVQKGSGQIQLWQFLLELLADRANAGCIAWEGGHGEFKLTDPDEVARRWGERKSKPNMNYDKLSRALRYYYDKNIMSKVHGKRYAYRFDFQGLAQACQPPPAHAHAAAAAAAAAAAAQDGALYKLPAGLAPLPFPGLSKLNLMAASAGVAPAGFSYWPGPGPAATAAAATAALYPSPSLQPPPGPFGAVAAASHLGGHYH
# Procedure, shortened: as §1
# ETV5 = ETV5 (Homo sapiens, UniProt P41161 1-510); conditions: protein: recombinant; tags: N-terminal GST; dsDNA, one strand shown
# Procedure, shortened: as §1
# HSF1 = HSF1 (Homo sapiens, UniProt Q00613 1-529); conditions: protein: recombinant; tags: N-terminal GST; chain copies: 3; dsDNA, one strand shown
# Procedure, shortened: as §1
# SPIC = molecular target: T8, SPIC (Homo sapiens, UniProt Q8N5J4 1-248); conditions: protein: recombinant; tags: N-terminal GST; dsDNA, one strand shown
# T8 sequence: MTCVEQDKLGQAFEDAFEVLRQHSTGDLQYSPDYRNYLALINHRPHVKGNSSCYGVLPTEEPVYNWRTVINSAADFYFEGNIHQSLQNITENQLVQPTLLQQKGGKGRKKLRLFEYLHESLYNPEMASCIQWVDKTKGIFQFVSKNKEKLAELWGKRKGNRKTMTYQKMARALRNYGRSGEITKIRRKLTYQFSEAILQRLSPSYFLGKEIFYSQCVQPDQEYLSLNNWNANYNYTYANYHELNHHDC
# Procedure, shortened: as §1
# ELF4 = ELF4 (Homo sapiens, UniProt Q99607 1-663); conditions: protein: recombinant; tags: N-terminal GST; dsDNA, one strand shown
# Procedure, shortened: as §1
# ELK4 = molecular target: T9, ELK4 (Homo sapiens, UniProt P28324-2 1-405); conditions: protein: recombinant; tags: N-terminal GST; dsDNA, one strand shown
# T9 sequence: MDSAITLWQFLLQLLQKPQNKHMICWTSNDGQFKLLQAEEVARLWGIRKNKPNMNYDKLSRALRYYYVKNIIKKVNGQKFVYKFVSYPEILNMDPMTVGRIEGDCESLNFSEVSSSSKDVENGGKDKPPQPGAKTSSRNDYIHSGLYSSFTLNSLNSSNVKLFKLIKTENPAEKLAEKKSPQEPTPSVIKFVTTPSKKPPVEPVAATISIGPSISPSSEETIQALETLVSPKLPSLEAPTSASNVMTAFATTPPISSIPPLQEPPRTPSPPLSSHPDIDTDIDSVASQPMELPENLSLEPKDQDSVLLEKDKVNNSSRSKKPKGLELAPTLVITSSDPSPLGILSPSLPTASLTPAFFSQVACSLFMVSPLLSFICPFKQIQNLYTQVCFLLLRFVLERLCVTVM
# Procedure, shortened: as §1
# ETV2 = molecular target: T10, ETV2 (Homo sapiens, UniProt O00321 1-342); conditions: protein: recombinant; tags: N-terminal GST; dsDNA, one strand shown
# T10 sequence: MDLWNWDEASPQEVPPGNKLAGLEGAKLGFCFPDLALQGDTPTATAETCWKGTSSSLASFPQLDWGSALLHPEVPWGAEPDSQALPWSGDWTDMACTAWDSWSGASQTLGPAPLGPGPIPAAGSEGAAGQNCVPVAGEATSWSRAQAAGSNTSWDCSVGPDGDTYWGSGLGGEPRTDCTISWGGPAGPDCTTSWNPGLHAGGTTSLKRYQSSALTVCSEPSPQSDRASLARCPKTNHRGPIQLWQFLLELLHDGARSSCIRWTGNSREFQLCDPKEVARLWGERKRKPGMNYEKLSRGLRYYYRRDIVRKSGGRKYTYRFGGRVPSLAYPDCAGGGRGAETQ
# Procedure, shortened: as §1
# ELF3 = molecular target: T11, ELF3 (Homo sapiens, UniProt P78545 1-371); conditions: protein: recombinant; tags: N-terminal GST; dsDNA, one strand shown
# T11 sequence: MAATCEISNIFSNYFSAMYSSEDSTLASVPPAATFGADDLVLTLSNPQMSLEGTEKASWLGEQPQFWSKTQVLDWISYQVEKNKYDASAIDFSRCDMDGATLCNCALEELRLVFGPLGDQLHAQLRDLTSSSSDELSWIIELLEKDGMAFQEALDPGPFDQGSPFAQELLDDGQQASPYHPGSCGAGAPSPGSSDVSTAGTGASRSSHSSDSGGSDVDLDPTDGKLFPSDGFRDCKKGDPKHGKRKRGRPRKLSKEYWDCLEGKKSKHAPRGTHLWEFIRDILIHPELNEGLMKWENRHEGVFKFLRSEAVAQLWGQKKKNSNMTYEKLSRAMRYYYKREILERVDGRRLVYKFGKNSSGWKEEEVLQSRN
# Procedure, shortened: as §1
# CRX = CRX (Homo sapiens, UniProt O43186 1-299); conditions: protein: recombinant; tags: N-terminal GST; dsDNA, one strand shown
# Procedure, shortened: as §1
# ETV1 = ETV1 (Homo sapiens, UniProt P50549 1-477); conditions: protein: recombinant; tags: N-terminal GST; dsDNA, one strand shown
# Procedure, shortened: as §1
# ETV1, sequence (P50549 whole entry): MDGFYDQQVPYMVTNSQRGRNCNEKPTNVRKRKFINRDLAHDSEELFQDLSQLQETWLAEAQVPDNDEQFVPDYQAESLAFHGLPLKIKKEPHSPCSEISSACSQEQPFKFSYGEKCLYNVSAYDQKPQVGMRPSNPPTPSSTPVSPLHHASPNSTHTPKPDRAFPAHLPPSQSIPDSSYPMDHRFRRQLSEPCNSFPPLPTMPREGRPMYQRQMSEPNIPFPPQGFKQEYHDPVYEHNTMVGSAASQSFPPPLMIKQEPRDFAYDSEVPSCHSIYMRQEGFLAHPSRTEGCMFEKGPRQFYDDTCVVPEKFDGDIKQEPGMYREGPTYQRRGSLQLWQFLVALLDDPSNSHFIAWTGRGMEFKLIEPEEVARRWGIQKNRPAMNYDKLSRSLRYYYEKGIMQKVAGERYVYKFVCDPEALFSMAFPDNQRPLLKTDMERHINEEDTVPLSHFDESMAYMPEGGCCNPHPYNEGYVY
# HSF1, sequence (Q00613 whole entry): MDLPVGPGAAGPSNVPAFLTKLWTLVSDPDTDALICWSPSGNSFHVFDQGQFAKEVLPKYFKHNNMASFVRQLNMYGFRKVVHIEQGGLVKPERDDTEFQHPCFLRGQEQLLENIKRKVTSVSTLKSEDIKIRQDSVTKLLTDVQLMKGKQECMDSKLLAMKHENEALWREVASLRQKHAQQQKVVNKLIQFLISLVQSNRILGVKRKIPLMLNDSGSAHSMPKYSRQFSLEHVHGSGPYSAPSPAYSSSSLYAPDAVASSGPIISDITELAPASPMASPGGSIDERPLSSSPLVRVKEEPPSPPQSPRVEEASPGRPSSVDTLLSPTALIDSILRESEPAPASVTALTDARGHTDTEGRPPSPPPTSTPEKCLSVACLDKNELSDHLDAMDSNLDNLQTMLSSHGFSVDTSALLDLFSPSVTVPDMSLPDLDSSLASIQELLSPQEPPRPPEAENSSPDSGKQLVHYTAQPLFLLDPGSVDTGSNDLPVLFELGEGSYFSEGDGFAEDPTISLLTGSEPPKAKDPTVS
# CRX, sequence (O43186 whole entry): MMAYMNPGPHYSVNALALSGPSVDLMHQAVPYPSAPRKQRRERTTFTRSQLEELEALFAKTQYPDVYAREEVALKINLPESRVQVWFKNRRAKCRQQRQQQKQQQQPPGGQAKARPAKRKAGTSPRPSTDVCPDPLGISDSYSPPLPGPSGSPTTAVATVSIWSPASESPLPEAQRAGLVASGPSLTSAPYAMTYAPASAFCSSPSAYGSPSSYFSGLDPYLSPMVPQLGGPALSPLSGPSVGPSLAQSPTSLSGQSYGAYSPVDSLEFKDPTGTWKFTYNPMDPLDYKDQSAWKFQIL
# ELF4, sequence (Q99607 whole entry): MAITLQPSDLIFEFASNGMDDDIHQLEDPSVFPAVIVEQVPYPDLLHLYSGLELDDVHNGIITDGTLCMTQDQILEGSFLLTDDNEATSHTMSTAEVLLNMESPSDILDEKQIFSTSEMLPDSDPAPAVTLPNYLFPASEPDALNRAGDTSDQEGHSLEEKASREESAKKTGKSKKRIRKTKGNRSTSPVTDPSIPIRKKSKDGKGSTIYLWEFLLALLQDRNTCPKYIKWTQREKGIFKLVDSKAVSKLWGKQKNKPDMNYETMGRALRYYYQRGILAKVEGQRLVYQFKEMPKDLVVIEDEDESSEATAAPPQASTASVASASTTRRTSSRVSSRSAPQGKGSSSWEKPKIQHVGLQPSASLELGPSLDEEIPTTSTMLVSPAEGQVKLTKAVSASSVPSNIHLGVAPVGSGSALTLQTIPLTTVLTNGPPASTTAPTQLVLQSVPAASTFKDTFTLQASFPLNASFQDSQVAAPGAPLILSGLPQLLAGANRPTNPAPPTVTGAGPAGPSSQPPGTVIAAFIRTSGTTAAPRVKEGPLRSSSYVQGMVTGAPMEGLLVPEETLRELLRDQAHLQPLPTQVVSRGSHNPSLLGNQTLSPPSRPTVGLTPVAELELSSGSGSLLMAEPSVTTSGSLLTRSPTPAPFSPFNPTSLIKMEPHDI
# ELF1, sequence (P32519 whole entry): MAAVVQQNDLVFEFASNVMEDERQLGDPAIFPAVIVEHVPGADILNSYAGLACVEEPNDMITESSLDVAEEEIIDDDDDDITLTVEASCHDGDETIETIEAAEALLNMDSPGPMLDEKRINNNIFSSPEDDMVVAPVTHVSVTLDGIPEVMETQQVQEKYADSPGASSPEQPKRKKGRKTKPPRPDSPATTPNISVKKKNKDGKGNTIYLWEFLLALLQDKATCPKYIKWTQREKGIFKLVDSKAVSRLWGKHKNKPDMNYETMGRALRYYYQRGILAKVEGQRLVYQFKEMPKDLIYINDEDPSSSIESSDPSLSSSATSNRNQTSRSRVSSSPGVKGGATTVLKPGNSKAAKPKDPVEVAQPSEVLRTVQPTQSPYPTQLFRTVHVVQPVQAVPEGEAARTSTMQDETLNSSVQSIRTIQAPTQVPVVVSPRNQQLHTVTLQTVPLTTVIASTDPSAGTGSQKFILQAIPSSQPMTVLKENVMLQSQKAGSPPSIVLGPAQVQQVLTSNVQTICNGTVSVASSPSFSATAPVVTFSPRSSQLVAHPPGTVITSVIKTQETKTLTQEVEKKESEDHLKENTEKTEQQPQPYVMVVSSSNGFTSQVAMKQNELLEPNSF
# SPIB, sequence (Q01892 whole entry): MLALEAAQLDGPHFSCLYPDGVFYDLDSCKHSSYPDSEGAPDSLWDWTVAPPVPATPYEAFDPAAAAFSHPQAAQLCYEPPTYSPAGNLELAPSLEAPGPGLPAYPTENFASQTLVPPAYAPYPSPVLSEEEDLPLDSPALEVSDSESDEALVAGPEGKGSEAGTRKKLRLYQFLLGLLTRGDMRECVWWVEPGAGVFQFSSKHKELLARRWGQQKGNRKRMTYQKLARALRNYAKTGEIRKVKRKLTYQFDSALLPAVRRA
# ETV5, sequence (P41161 whole entry): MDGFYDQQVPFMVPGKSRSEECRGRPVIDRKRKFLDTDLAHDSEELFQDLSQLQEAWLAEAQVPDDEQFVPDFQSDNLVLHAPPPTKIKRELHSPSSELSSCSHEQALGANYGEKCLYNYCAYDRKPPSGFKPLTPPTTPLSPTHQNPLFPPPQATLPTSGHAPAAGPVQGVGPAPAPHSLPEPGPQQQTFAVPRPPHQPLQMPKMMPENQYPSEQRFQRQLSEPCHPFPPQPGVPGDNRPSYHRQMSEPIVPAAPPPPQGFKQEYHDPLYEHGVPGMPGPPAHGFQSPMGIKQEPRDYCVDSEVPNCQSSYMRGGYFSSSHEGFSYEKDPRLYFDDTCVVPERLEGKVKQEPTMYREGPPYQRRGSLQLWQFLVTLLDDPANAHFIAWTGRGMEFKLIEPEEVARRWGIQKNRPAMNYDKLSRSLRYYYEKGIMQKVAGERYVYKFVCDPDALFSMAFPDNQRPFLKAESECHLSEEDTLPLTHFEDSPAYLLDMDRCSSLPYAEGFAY
sequence,measurement,setting,value
ATCTGT,binding signal,FLI1,"1.25 fold enrichment (6-mer frequency, TF over GST control)"
same,binding signal,ELK1,"1.24 fold enrichment (6-mer frequency, TF over GST control)"
same,binding signal,GABPA,"1.18 fold enrichment (6-mer frequency, TF over GST control)"
same,binding signal,ERG,"1.19 fold enrichment (6-mer frequency, TF over GST control)"
same,binding signal,ELF1,"1.18 fold enrichment (6-mer frequency, TF over GST control)"
same,binding signal,EHF,"1.11 fold enrichment (6-mer frequency, TF over GST control)"
same,binding signal,SPI1,"1.13 fold enrichment (6-mer frequency, TF over GST control)"
same,binding signal,SPIB,"1.14 fold enrichment (6-mer frequency, TF over GST control)"
same,binding signal,ELK3,"1.07 fold enrichment (6-mer frequency, TF over GST control)"
same,binding signal,FEV,"1.22 fold enrichment (6-mer frequency, TF over GST control)"
same,binding signal,ETV5,"1.07 fold enrichment (6-mer frequency, TF over GST control)"
same,binding signal,HSF1,"1.26 fold enrichment (6-mer frequency, TF over GST control)"
same,binding signal,SPIC,"1.19 fold enrichment (6-mer frequency, TF over GST control)"
same,binding signal,ELF4,"1.21 fold enrichment (6-mer frequency, TF over GST control)"
same,binding signal,ELK4,"1.1 fold enrichment (6-mer frequency, TF over GST control)"
same,binding signal,ETV2,"1.19 fold enrichment (6-mer frequency, TF over GST control)"
same,binding signal,ELF3,"1.17 fold enrichment (6-mer frequency, TF over GST control)"
same,binding signal,CRX,"1.45 fold enrichment (6-mer frequency, TF over GST control)"
same,binding signal,ETV1,"1.26 fold enrichment (6-mer frequency, TF over GST control)"
